# Test results reported in PubChem BioAssay (Tox21).
# Several values for one entry are separate records, joined by “and”; a condition that tells them apart may be missing. Equal entries are not always repeated. A number with no mark means an inactive call. Results filed as inconclusive are left out. Where a call stands in place of a potency, no number is given. Activity calls are given as the source filed them. Unless noted, the call rests on the fitted dose curve; in most records, active means well fitted curve in the direction sought with a large enough effect in the repeat runs; inconclusive means weak or mixed curves; inactive means no such curve, though single readings can be large; an effect the other way counts as inactive or inconclusive.
# Columns and labels:
# [1] = target: Thyrotropin receptor (Homo sapiens) (UniProt P16473); experiment: qHTS assay to identify small molecule agonists of the thyroid stimulating hormone receptor (TSHR) signaling pathway (AID 1224843; calls by dose curve; further: nearly all actives have a fitted effect of over 45% in size); details: TSHR-HEK293 cells, cAMP HTRF, agonist mode, 30 min; series mostly up to 92.4 µM
# Method in brief: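 Screening of the Tox21 10K collection used HEK293 cells engineered with TSHR at 800 cells per well. After a 30-min room-temperature compound exposure, HTRF cAMP reagents were added and fluorescence recorded 1 h later.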
# [2] = qHTS assay to identify small molecule agonists of the hypoxia (HIF-1) signaling pathway - cell viability counter screen (AID 1224844; calls by dose curve; further: nearly all actives have a fitted effect of over 50% in size); details: HRE-bla ME-180 viability, CellTiter-Glo luminescence, 17 h; series mostly up to 76.8 µM
# Method in brief: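 Multiplexed with the HRE beta-lactamase assay, this viability read used CellTiter-Glo luminescence (30 min, RT) on HRE-bla ME-180 cells treated 17 hrs with compounds in 0.5% dialyzed FBS medium.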
# [3] = qHTS assay to identify small molecule agonists of H2AX (AID 1224845; active means well fitted activation curve with a large enough effect in the signal ratio in the repeat runs, not every such curve was filed as active; the % refers to the signal ratio); details: CHO-K1 phospho-H2AX Ser139 HTRF, 3 h; series mostly up to 154 µM
# Method in brief: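 Phospho-H2AX Ser139 measured by HTRF (ex 320 nm; em 665 and 620 nm) after 24 hr antibody incubation. Compounds, 15 concentrations, 0.76% DMSO, were applied to CHO-K1 cells for 3hr at 37C before lysis.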
# [4] = qHTS assay to identify small molecule agonists of the hypoxia (HIF-1) signaling pathway (AID 1224846; active means well fitted activation curve with a large enough effect in the signal ratio in the repeat runs, not every such curve was filed as active; the % refers to the signal ratio); details: HRE-bla ME-180 cells, beta-lactamase ratio, 17 h; series mostly up to 76.8 µM
# Method in brief: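 Hypoxia-pathway activation was scored as increased beta-lactamase from an HRE-controlled reporter in ME-180 cells; plated at 2,000 cells per well with 0.5% dialyzed FBS, they were exposed 17 hrs to compounds and then given CCF4-AM.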
# [5] = qHTS assay to identify small molecule agonists of H2AX - cell viability counter screen (AID 1224847; calls by dose curve;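 further: wild-type CHO-K1 cells; top concentration of the series differs between compounds; nearly all actives have a fitted effect of over 30% in size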); details: CHO-K1 viability, CellTiter-Glo luminescence, 3 h; series mostly up to 154 µM
# Method in brief: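 For this counter screen, overnight-attached CHO-K1 cells received test compounds (15 concentrations, 0.76% DMSO final); 3 hr later at 37C, CellTiter-Glo reagent was added and luminescence recorded after 30 min at room temperature.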
# [6] = qHTS assay to identify small molecule antagonists of the estrogen related receptor (ERR) signaling pathway from Tox21 library (AID 1224848); details: ERR reporter cell line, luciferase antagonist mode, 18 h; series mostly up to 92.4 µM; further: nearly all actives have a fitted effect of over 50% in size
# Method in brief: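 Antagonist-mode screen of the Tox21 10K library in an NTP-provided ERR reporter cell line; 18 h compound exposure at 37 C, luminescence measured with ONE-Glo.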
# [7] = qHTS RealTime-Glo MT Cell Viability Assay in HEK293 cells - 32 hour (AID 1224868); details: RealTime-Glo luminescence; series mostly up to 76.8 µM; further: nearly all actives have a fitted effect of over 50% in size; further: potency means the concentration at half of the fitted maximal effect
# Method in brief: (§1)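 Nonlytic real-time viability readout: viable cells convert prosubstrate to NanoLuc substrate, giving luminescence proportional to live cell number. HEK293, 600 cells/well, compound added after 5 h, continuous culture at 37 C.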
# [8] = A CellTox Green Cytotoxicity Assay to monitor cytotoxicity in HEK293 cells - 0 hour (AID 1224869); details: CellTox Green fluorescence; series mostly up to 76.8 µM; further: nearly all actives have a fitted effect of over 50% in size; further: potency means the concentration at half of the fitted maximal effect
# Method in brief: (§2)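 Seeding of HEK293 cells together with cytotoxicity dye preceded a 5 h incubation at 37 C/5% CO2. Test compounds in DMSO were then added and fluorescence monitored across 40 h.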
# [9] = qHTS RealTime-Glo MT Cell Viability Assay in HepG2 cells - 40 hour (AID 1224870); details: RealTime-Glo luminescence; series mostly up to 76.8 µM; further: nearly all actives have a fitted effect of over 50% in size
# Method in brief: (§3)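 Real-time viability: cells seeded at 600 per well together with NanoLuc and cell-permeant prosubstrate, compounds added after 5 h incubation. Luminescence tracked at 0, 8, 16, 24, 32 and 40 h of exposure.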
# [10] = A CellTox Green Cytotoxicity Assay to monitor cytotoxicity in HEK293 cells - 40 hour (AID 1224871); details: CellTox Green fluorescence; series mostly up to 76.8 µM; further: nearly all actives have a fitted effect of over 45% in size; further: potency means the concentration at half of the fitted maximal effect
# Method in brief: as §2
# [11] = qHTS RealTime-Glo MT Cell Viability Assay in HEK293 cells - 16 hour (AID 1224872); details: RealTime-Glo luminescence; series mostly up to 76.8 µM
# Method in brief: as §1
# [12] = qHTS RealTime-Glo MT Cell Viability Assay in HepG2 cells - 8 hour (AID 1224873); details: RealTime-Glo luminescence; series mostly up to 76.8 µM; further: nearly all actives have a fitted effect of over 55% in size
# Method in brief: as §3
# [13] = qHTS RealTime-Glo MT Cell Viability Assay in HEK293 cells - 40 hour (AID 1224874); details: RealTime-Glo luminescence; max response: stronger effect = lower value; further: nearly all actives have a fitted effect of over 50% in size; further: potency means the concentration at half of the fitted maximal effect
# Method in brief: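 Tox21 screen in HEK293 using RealTime-Glo MT chemistry, with cells and reagent co-dispensed. Luminescence proportional to viable cell number was captured at intervals during 40 h compound exposure at 37 C.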
# [14] = A CellTox Green Cytotoxicity Assay to monitor cytotoxicity in HEK293 cells - 24 hour (AID 1224875); details: CellTox Green fluorescence; series mostly up to 76.8 µM; further: nearly all actives have a fitted effect of over 45% in size; further: potency means the concentration at half of the fitted maximal effect
# Method in brief: as §2
# [15] = qHTS RealTime-Glo MT Cell Viability Assay in HepG2 cells - 32 hour (AID 1224877); details: RealTime-Glo luminescence; series mostly up to 76.8 µM; further: nearly all actives have a fitted effect of over 55% in size
# Method in brief: (§4)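 Luminescence read-out: viable HepG2 cells reduce a prosubstrate to a NanoLuc substrate, giving a signal proportional to live cell number. Reads taken at 0, 8, 16, 24, 32 and 40 h of compound exposure at 37 C.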
# [16] = A CellTox Green Cytotoxicity Assay to monitor cytotoxicity in HepG2 cells - 24 hour (AID 1224878); details: CellTox Green fluorescence; series mostly up to 76.8 µM; further: nearly all actives have a fitted effect of over 45% in size; further: potency means the concentration at half of the fitted maximal effect
# Method in brief: (§5)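 Nonlytic assay: viable cells exclude the dye, so fluorescence scales with cell death. HepG2 at 600 cells/well, compounds added after 5 h, signal read across 40 h.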
# [17] = A CellTox Green Cytotoxicity Assay to monitor cytotoxicity in HepG2 cells - 40 hour (AID 1224879); details: CellTox Green fluorescence; series mostly up to 76.8 µM; further: nearly all actives have a fitted effect of over 40% in size; further: potency means the concentration at half of the fitted maximal effect
# Method in brief: as §5
# [18] = qHTS RealTime-Glo MT Cell Viability Assay in HepG2 cells - 24 hour (AID 1224867); details: RealTime-Glo luminescence; series mostly up to 76.8 µM; further: nearly all actives have a fitted effect of over 50% in size
# Method in brief: as §4
# [19] = A CellTox Green Cytotoxicity Assay to monitor cytotoxicity in HepG2 cells - 16 hour (AID 1224876); details: CellTox Green fluorescence; series mostly up to 76.8 µM; further: nearly all actives have a fitted effect of over 45% in size
# Method in brief: as §5
# [20] = qHTS assay to identify small molecule agonists of the estrogen related receptor (ERR) signaling pathway from Tox21 library (AID 1224849; calls by dose curve; further: nearly all actives have a fitted effect of over 15% in size); details: ERR reporter cell line, ONE-Glo luciferase, 18 h; at 92.4 µM (top of the series)
# Method in brief: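 Six hours post-seeding at 37 C/5% CO2, ERR cells receive DMSO-solubilised compounds; after 18 h at 37 C, ONE-Glo reagent is applied and luminescence recorded.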
# Sequence of Thyrotropin receptor (Homo sapiens) (P16473 whole entry, looked up): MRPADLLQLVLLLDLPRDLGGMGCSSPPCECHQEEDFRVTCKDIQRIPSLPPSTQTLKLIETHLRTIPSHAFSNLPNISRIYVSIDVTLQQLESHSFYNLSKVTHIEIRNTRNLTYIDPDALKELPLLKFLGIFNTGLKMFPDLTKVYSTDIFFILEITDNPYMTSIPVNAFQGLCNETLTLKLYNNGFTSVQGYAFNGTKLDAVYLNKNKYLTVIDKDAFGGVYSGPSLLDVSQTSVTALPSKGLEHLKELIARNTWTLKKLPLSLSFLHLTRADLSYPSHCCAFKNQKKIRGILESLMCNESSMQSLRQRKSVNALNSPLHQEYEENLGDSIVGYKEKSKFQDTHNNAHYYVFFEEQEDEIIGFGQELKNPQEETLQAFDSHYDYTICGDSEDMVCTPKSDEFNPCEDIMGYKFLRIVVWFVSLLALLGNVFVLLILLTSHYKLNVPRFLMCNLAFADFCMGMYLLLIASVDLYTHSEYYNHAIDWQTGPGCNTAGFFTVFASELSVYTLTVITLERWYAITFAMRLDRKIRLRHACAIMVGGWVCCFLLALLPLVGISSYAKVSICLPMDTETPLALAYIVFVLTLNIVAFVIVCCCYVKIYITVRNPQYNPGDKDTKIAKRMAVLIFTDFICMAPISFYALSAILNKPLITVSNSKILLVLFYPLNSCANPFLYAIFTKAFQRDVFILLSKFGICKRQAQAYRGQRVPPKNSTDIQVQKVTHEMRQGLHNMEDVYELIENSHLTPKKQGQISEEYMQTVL
smiles,measurement,setting,value
CCOCCOCCO,Potency,[1],inactive
same,Potency,[2],inactive
same,outcome,[3],inactive
same,Potency,[4],inactive
same,Potency,[5],inactive
same,Potency,[6],inactive
same,Potency,[7],inactive
same,Potency,[8],inactive
same,Potency,[9],inactive
same,Potency,[10],inactive
same,Potency,[11],inactive
same,Potency,[12],inactive
same,max response,[13],10.2% and 7.38%
same,Potency,[14],inactive
same,Potency,[15],inactive
same,Potency,[16],inactive
same,Potency,[17],inactive
Cc1cc2nc3c(=O)[nH]c(=O)nc-3n(C[C@H](O)[C@H](O)[C@H](O)CO)c2cc1C,Potency,[1],inactive
same,Potency,[2],inactive
same,outcome,[3],inactive
same,Potency,[5],inactive
same,Potency,[18],inactive
same,Potency,[7],inactive
same,Potency,[8],43.2 µM (active) and 40.5 µM (active) and 11.7 µM (active)
same,Potency,[9],inactive
same,Potency,[10],43.2 µM (active) and 40.5 µM (active) and 10.4 µM (active)
same,Potency,[11],inactive
same,Potency,[12],inactive
same,max response,[13],-7.07% and -0.427% and -0.0783%
same,Potency,[14],48.5 µM (active) and 40.5 µM (active) and 11.7 µM (active)
same,Potency,[15],inactive
same,Potency,[16],43.2 µM (active) and 40.5 µM (active) and 11.7 µM (active)
same,Potency,[17],43.2 µM (active) and 40.5 µM (active) and 11.7 µM (active)
Cc1cccc(N(C)C(=S)Oc2ccc3ccccc3c2)c1,Potency,[1],inactive
same,Potency,[2],inactive
same,outcome,[3],inactive
same,Potency,[18],inactive
same,Potency,[7],inactive
same,Potency,[8],inactive
same,Potency,[10],inactive
same,Potency,[11],inactive
same,Potency,[12],inactive
same,max response,[13],-21.9% and -0.992%
same,Potency,[14],inactive
same,Potency,[19],inactive
same,Potency,[15],inactive
same,Potency,[16],inactive
same,Potency,[17],inactive
CC(C)CC(C)(O)C#CC(C)(O)CC(C)C (stereo not drawn),Potency,[1],inactive
same,Potency,[2],inactive
same,Potency,[4],inactive
same,Potency,[5],inactive
same,Potency,[6],inactive
same,Potency,[18],inactive
same,Potency,[7],inactive
same,Potency,[8],inactive
same,Potency,[9],inactive
same,Potency,[10],inactive
same,Potency,[11],inactive
same,Potency,[12],inactive
same,max response,[13],-20.8% and -13.4%
same,Potency,[14],inactive
same,Potency,[19],inactive
same,Potency,[15],inactive
same,Potency,[16],inactive
same,Potency,[17],inactive
O=C(OCc1ccccc1)c1ccccc1O,Potency,[1],inactive
same,Potency,[2],inactive
same,outcome,[3],inactive
same,Potency,[4],inactive
same,Potency,[5],inactive
same,Potency,[18],inactive
same,Potency,[7],inactive
same,Potency,[8],inactive
same,Potency,[9],inactive
same,Potency,[10],inactive
same,Potency,[11],inactive
same,Potency,[12],inactive
same,max response,[13],-14.6% and -4.96%
same,Potency,[14],inactive
same,Potency,[19],inactive
same,Potency,[15],inactive
same,Potency,[16],inactive
same,Potency,[17],inactive
Nc1ccc(Cl)cc1Cl,Potency,[1],inactive
same,Potency,[2],inactive
same,Potency,[4],inactive
same,Potency,[5],inactive
same,Potency,[6],inactive
same,"activity change, positive = activation",[20],1.8%
same,Potency,[18],inactive
same,Potency,[7],inactive
same,Potency,[8],inactive
same,Potency,[10],inactive
same,Potency,[11],inactive
same,Potency,[12],inactive
same,max response,[13],8.67% and 2.84%
same,Potency,[14],inactive
same,Potency,[15],inactive
same,Potency,[16],inactive
same,Potency,[17],inactive
O=Cc1ccccc1O,Potency,[1],inactive
same,outcome,[3],inactive
same,Potency,[4],inactive
same,Potency,[5],inactive
same,Potency,[18],inactive
same,Potency,[7],inactive
same,Potency,[8],inactive
same,Potency,[9],inactive
same,Potency,[10],inactive
same,Potency,[11],inactive
same,Potency,[12],inactive
same,max response,[13],3.18% and 0.0852%
same,Potency,[14],inactive
same,Potency,[19],inactive
same,Potency,[15],inactive
same,Potency,[16],inactive
same,Potency,[17],inactive
CN1C(C(=O)Nc2ccccn2)=C(O)c2ccccc2S1(=O)=O,Potency,[1],inactive
same,Potency,[2],inactive
same,Potency,[5],inactive
same,Potency,[7],inactive
same,Potency,[8],inactive
same,Potency,[10],inactive
same,Potency,[11],inactive
same,Potency,[12],inactive
same,max response,[13],10.9% and -0.648%
same,Potency,[14],inactive
same,Potency,[19],inactive
same,Potency,[15],inactive
same,Potency,[16],inactive
same,Potency,[17],inactive
O=C(/C=C/C=C/c1ccc2c(c1)OCO2)N1CCCCC1,Potency,[1],inactive
same,Potency,[2],inactive
same,Potency,[5],inactive
same,Potency,[6],inactive
same,"activity change, positive = activation",[20],24.4% (active) and 12.9% (active)
same,Potency,[18],inactive
same,Potency,[7],55.1 µM (active)
same,Potency,[8],inactive
same,Potency,[9],inactive
same,Potency,[10],inactive
same,Potency,[12],inactive
same,Potency,[13],55.1 µM (active)
same,Potency,[14],inactive
same,Potency,[19],inactive
same,Potency,[15],inactive
same,Potency,[16],inactive
C[Si](C)(C)O[Si](C)(C)C,Potency,[1],inactive
same,outcome,[3],inactive
same,Potency,[4],inactive
same,Potency,[5],inactive
same,Potency,[7],inactive
same,Potency,[8],inactive
same,Potency,[10],inactive
same,Potency,[11],inactive
same,Potency,[12],inactive
same,max response,[13],-0.246% and 0.761%
same,Potency,[14],inactive
same,Potency,[15],inactive
same,Potency,[16],inactive
same,Potency,[17],inactive
COc1ccc(OC)c(C(O)CNC(=O)CN)c1 (stereo not drawn),Potency,[1],inactive
same,Potency,[2],inactive
same,Potency,[5],inactive
same,Potency,[6],inactive
same,Potency,[7],inactive
same,Potency,[8],inactive
same,Potency,[10],inactive
same,Potency,[11],inactive
same,Potency,[12],inactive
same,max response,[13],2.49% and 0.0352%
same,Potency,[14],inactive
same,Potency,[19],inactive
same,Potency,[15],inactive
same,Potency,[16],inactive
same,Potency,[17],inactive
COc1cc([C@@H]2c3cc4c(cc3[C@H](O)[C@H]3COC(=O)[C@H]23)OCO4)cc(OC)c1OC,Potency,[1],inactive
same,outcome,[3],inactive
same,Potency,[4],inactive
same,Potency,[5],inactive
same,Potency,[18],inactive
same,Potency,[7],0.0489 µM (active)
same,Potency,[8],inactive
same,Potency,[9],inactive
same,Potency,[10],inactive
same,Potency,[11],inactive
same,Potency,[12],inactive
same,Potency,[13],0.0489 µM (active)
same,Potency,[14],inactive
same,Potency,[15],inactive
same,Potency,[16],inactive
same,Potency,[17],inactive
NNc1ccc(C(=O)O)cc1,Potency,[1],inactive
same,Potency,[2],inactive
same,Potency,[4],inactive
same,Potency,[5],inactive
same,Potency,[7],inactive
same,Potency,[8],inactive
same,Potency,[10],inactive
same,Potency,[11],inactive
same,Potency,[12],inactive
same,max response,[13],12.1%
same,Potency,[14],inactive
same,Potency,[19],inactive
same,Potency,[15],inactive
same,Potency,[16],inactive
same,Potency,[17],inactive
